Screening results (PubChem)
Shiga toxin inh: A qHTS for Small Molecule Inhibitors of Shiga Toxin; inhibition, % at 38.7 µM; AID 2315, 2010; Vero cells, Shiga toxin protein synthesis inhibition reporter; 290,000 compounds, 9.2% hits; in the data active = inhibition mostly above about 28%, no sharp cut-off; inactive = mostly below about 43%; also: 0% is about no effect
Sm TGR inh: qHTS Assay for the Inhibitors of Schistosoma Mansoni Peroxiredoxins. Schistosoma mansoni thioredoxin glutathione reductase (TGR), Q962Y6. purified TGR, DTNB reduction, TNB absorbance 405 nm. Potency, µM (doses to about 114 µM), for the others: at the highest dose activity change, negative = inhibition, usual class: inhibitors. 360,000 compounds, 3% hits; also: potency is read from the fitted curve at half-maximal effect; % is scaled to controls: 0 for no effect and ±100 for the full control effect; nearly all actives have a fitted effect of over 60% in size
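First, TGR (20 nM dispensed) and NADPH were mixed with compound. Second, a 15 min room-temperature incubation followed. Third, further NADPH and then DTNB were added to start the reaction. Finally, TNB absorbance was monitored kinetically.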
CHX counter: Cycloheximide Counterscreen for Small Molecule Inhibitors of Shiga Toxin; 300,000 compounds, 12% hits; cell reporter, cycloheximide protein synthesis inhibition counterscreen; max response, %; in the data active = max response mostly above about 13%, no sharp cut-off; inactive = mostly below about 14%; also: read at 38.3 µM for the half of the compounds with a filed dose; 0% is about no effect
Giardia FBPA inh: qHTS Assay for Inhibitors of Fructose-1,6-bisphosphate Aldolase from Giardia Lamblia. A8B2U2. purified Giardia FBPA. 290,000 compounds, 0.71% hits. Potency, µM (top dose mostly 59.6 µM), inactives show at the highest dose activity, negative = inhibition, actives largely listed as inhibitors; also: potency is read from the fitted curve at half-maximal effect; % is scaled to controls: 0 for no effect and ±100 for the full control effect; nearly all actives have a fitted effect of over 55% in size
Target sequence (A8B2U2 whole entry, looked up): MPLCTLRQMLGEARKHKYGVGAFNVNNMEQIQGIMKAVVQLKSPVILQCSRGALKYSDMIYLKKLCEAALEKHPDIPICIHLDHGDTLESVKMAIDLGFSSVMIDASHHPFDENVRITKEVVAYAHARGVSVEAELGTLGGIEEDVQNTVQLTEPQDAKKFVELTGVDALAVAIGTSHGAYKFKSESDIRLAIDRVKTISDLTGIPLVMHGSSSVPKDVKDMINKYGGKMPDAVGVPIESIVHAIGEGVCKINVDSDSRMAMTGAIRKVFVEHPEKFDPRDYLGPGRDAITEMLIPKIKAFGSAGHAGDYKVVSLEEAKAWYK
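Giardia FBPA (40 nM reagent) was preincubated 10 min at RT with compound (up to 57.5 uM final), then substrate plus GAPDH/TPI/NAD/arsenate coupling system with diaphorase/resazurin was added; resorufin fluorescence (525/598 nm) was read after 20 min.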
LmPK inh: qHTS Assay for Inhibitors of Leishmania Mexicana Pyruvate Kinase (LmPK). purified LmPK, Kinase-Glo ATP luminescence, 1 h. Potency, µM (series often up to 57.5 µM), without a hit: at the top dose activity change, negative = inhibition, actives largely listed as inhibitors. 290,000 compounds, 0.37% hits. AID 1721, 2009; also: potency is read from the fitted curve at half-maximal effect; % is scaled to controls: 0 for no effect and ±100 for the full control effect
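Purified LmPK (0.1 nM) with 0.5 mM PEP and 0.1 mM ADP in imidazole buffer pH 7.2 with MgCl2/KCl, 1 h at room temperature. ATP formed was read by luciferase luminescence and normalized to no-enzyme and uninhibited controls.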
Tb PYK inh: qHTS of Trypanosoma Brucei Inhibitors; Potency, µM (highest dose often 76.8 µM), for the others: at the highest dose activity, negative = inhibition, usual class: inhibitors; TbPYK enzyme, Kinase-Glo Plus ATP luminescence, 45 min; 410,000 compounds, 0.12% hits; AID 624173, 2012; pyruvate kinase (Trypanosoma brucei), Q57TT1; also: potency is read from the fitted curve at half-maximal effect; % is scaled to controls: 0 for no effect and ±100 for the full control effect; nearly all actives have a fitted effect of over 50% in size
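In this concentration-response screen, enzyme-free wells defined baseline while DMSO plates tracked drift. Each reaction combined TbPYK, substrate, compound and 130 uM ADP for 45 min at room temperature. Kinase-Glo Plus luminescence gave the signal.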
The depositor's hits bear a star; ? = inconclusive; / = no result given; [ ] = another dose, or the depositor's remark. Shown is part of a subset that was picked to be rich in hits. Unless noted, calls follow the shape of the dose curve; as a rule, active = well fitted curve in the direction sought with a large enough effect; inconclusive = small, poorly fitted or top-dose-only effect, or another doubt; inactive = no such curve, though single readings can be large; an effect the other way counts as inactive or inconclusive.

SMILES	Shiga toxin inh	Sm TGR inh	CHX counter	Giardia FBPA inh	LmPK inh	Tb PYK inh
O=C1CCCc2cc(S(=O)(=O)N3CCCC(C(=O)NCc4ccccc4Cl)C3)ccc2N1 (centres undefined)	/	8.6%	/	/	/	-14.1%
Cc1ccc(-c2nnc(SCC(=O)N/N=C/c3c(C)nn(-c4ccccc4)c3C)n2-c2ccccc2)cc1	-11.1	-13.7%	1.2	8.0%	0.4%	-6.5%
COc1ccc(-n2nc(C(=O)Nc3cc(C)ccn3)c3c4ccccc4n(C)c3c2=O)cc1Cl	/	-1.3%	/	/	/	0.3%
Clc1ccc(OCc2nnc(-c3ccccc3Br)o2)cc1	49.3	4.8%	12.0*	1.4%	1.1%	-0.2%
CC1(C)CC(NC(=O)C2CCC(=O)N(Cc3ccccc3F)C2)CC(C)(C)C1 (centres undefined)	57.5*	-26.6%	25.8*	6.6%	0.9%	-9.5%
C/C(=N\NC(=O)c1cccc(Br)c1)c1ccc(Br)cc1	53.7*	18.1%	32.9*	3.5%	4.6%	-2.8%
O=C(N/N=C/c1ccncc1)c1cc(Br)ccc1OCc1ccccc1	-9.8	5.4%	3.8	1.7%	2.4%	10.4%
CCS(=O)(=O)N1CCN(c2nc(-c3ccccc3)cs2)CC1	30.0	-2.4%	18.4*	-12.2%	0.3%	-6.4%
O=C(Nc1cccc(F)c1)c1ccco1	42.4*	1.3%	29.2*	-0.6%	-18.2%	-4.9%
Cc1nn(-c2ccccc2)c(C)c1/C=N/NC(=O)CSc1nnc(SCc2ccccc2Cl)s1	42.3	-0.2%	35.2*	3.5%	-5.6%	-3.7%
CCOC(=O)[C@H]1[C@H]2COc3ccc(C)cc3[C@@H]2N2C(=O)CN(Cc3ccco3)C(=O)[C@@]12C	/	14.1µM*	/	/	/	-14.0%
CCCCc1ccc(NC(=O)CSc2nc(=O)[nH]c3c2CCCC3)cc1	/	7.3%	/	/	/	5.3%
CCc1sc(C(=O)N2CCc3cc(OC)c(OC)cc3C2CC(=O)O)cc1C (centres undefined)	/	?	/	/	/	-2.7%
Oc1ccc(Nc2nc(-c3cccnc3)cs2)cc1	/	-15.8%	38.3*	2.8%	-17.4%	-10.8%
COc1ccccc1CNc1ccccc1F	23.9	8.9%	16.9*	-1.2%	4.4%	-10.0%
CCC(C)CC(C)CC(C)C(=O)/C=C(/O)C(C)CC(C)C/C=C/C(C)C(O)C(C)C(O)CC1CCC(C)(C)O1 (centres undefined)	-12.2	/	-14.0	5.7%	/	/
Nc1ccc(-c2cnc(-c3ccc(N)cc3)nc2)cc1	33.4	1.5%	50.8*	-1.9%	1.5%	-2.8%
CCOc1ccc(CN2CCN(C(=O)c3cccc(F)c3)CC2)cc1	-4.3	0.0%	-1.4	-27.6%	-1.3%	7.1%
CC(C)(C)NC(=O)COc1coc(CN2CCN(C(=O)c3ccco3)CC2)cc1=O	/	-3.6%	/	/	/	2.3%
O=C(CCc1nc2ccccc2s1)N1CCN(S(=O)(=O)c2cccs2)CC1	39.0	-14.1%	12.2	-0.3%	4.0%	1.3%
c1ccc(-c2nc(-c3cccnc3)cs2)cc1	51.6*	8.4%	46.1*	3.3%	2.9%	1.1%
Fc1ccc(C(c2nnc(-c3ccccc3)o2)N2CCN(c3ccccc3)CC2)c(Cl)c1 (centres undefined)	/	2.3%	/	/	/	1.7%
Cc1ccccc1C(=O)Nc1ccccn1	56.9*	-24.9%	32.0*	11.9%	-17.6%	-3.8%
CC(C)NC(=O)c1cc2ccccc2o1	1.9	-0.5%	5.0	4.8%	-0.5%	-5.4%
O=C(c1cc(COc2ccccc2)on1)N1CCCC(CN2CCOCC2)C1 (centres undefined)	30.9*	-33.5%	25.6*	/	-14.2%	1.4%
SMILES	Shiga toxin inh	Sm TGR inh	CHX counter	Giardia FBPA inh	LmPK inh	Tb PYK inh
O=C(NCCc1nc2ccccc2[nH]1)Nc1ccccc1	-15.7	7.8%[11.4 µM]	1.9	2.9%	5.0%	0.9%
CCCCc1ccc(NC(=O)Cn2cnc3c2c(=O)n(C)c(=O)n3C)cc1	/	-7.3%	/	/	/	0.0%
CC(=O)Nc1cc(-c2ccc(CO)cc2)cn2c(-c3ccc(F)c(Cl)c3)cnc12	/	/	/	/	/	9.0%
Cc1ccc(NC(=O)OC(C)CNC(=O)Oc2cccc(C)c2)cc1 (centres undefined)	73.9*	1.4%	38.1*	-2.6%	9.9%	1.5%
COc1ccc(C)cc1Cn1c(S(C)(=O)=O)nc2ccccc21	13.5	39.8µM*	7.4	-10.0%	2.3%	-5.7%
COc1ccc(-c2cn3c(C)c(C(=O)NCCN4CCOCC4)sc3n2)cc1	8.8	7.7%	5.9	-9.8%	-2.7%	5.5%
O=C(CSc1nnc(C2CC2)n1CC1CCCO1)Nc1ccc(Cl)cc1 (centres undefined)	31.4*	-13.6%	12.9	5.0%	2.0%	0.4%
CCC(=O)Nc1nc2ccc(NC(C)=O)cc2s1	47.4	6.6%	33.1*	5.2%	0.0%	5.0%
O=C(/C=C/c1ccco1)Nc1ccc2nn(-c3ccccc3)nc2c1	9.8	31.6µM*	9.1	-5.7%	0.5%	-2.0%
COc1cccc(C(=O)Nc2ccc(NC(=O)C3CC=CCC3C(=O)O)cc2)c1 (centres undefined)	76.8*	4.5%	24.4*	/	-2.3%	7.3%
CCN(CC)CCCNC(=O)c1cn(CC)c2ccc(S(=O)(=O)N3CCC(C)CC3)cc2c1=O	/	2.3%	/	/	/	-1.8%
Cc1nc(-c2ccc(C(F)(F)F)cc2)sc1C(=O)NN	36.9	15.3%	15.2*	-10.7%	-5.7%	-2.3%
CCCCNC(=O)COC(=O)c1ccc(F)cc1Cl	75.8*	0.4%	12.7*	1.6%	4.9%	-6.2%
CC(=O)N1CCc2[nH]c3ccccc3c2C1	20.0	-22.8%	-2.2	3.2%	1.9%	0.6%
COc1ccc(NC(=O)C2=C(C)C(=O)OC23CCN(C(C)C)CC3)cc1Cl	/	-13.1%	/	/	/	-1.3%
[O-][N+](=Cc1ccccc1)c1ccc(Cl)cc1	/	/	/	/	/	-19.5%
Cc1ccc(-c2nc3ccccc3[nH]2)cc1NC(=O)/C=C/c1ccco1	177.5*	20µM*	85.0*	7.5%[12.9 µM]	1.1%	-15.4%
O=C(CCl)N(c1ccccc1)c1ccccc1	-21.9	1.26µM*	-5.0	-2.3%	-8.1%	-2.5%
Cc1cc(C)nc(N/N=C/c2ccccc2OCc2ccc(Br)cc2)n1	79.4*	-8.8%	29.5*	-8.7%	3.9%	-9.0%
Cc1cc(CNC[C@H]2O[C@@H](n3cnc(C(N)=O)n3)[C@H](O)[C@@H]2O)c(C)n1-c1cccnc1	/	/	/	/	/	4.4%
CCOC(=O)c1cc(-c2ccco2)nn1-c1ccc(C)cc1	7.9	14.1µM*	8.0	-2.0%	2.7%	-2.2%
O=C(CCCOc1ccc(Cl)cc1Cl)Nc1cccnc1	32.0	-9.0%	-2.0	-3.0%	0.6%	2.1%
CCOc1ccc(C(=O)Nc2cc(-c3nc4cc(OC)ccc4o3)ccc2C)cc1[N+](=O)[O-]	/	4.8%	/	/	/	-7.3%
N/C(Cc1ccc(Cl)cc1Cl)=N\OC(=O)c1ccc(Br)o1	2.9	-1.7%	11.0	-6.1%	5.4%	-4.1%
Cc1ccc(C)c(OCCn2cc(/C=C(/C#N)C(=O)NCC3CCCO3)c3ccccc32)c1 (centres undefined)	-10.6	-5.1%	-2.5	0.4%	0.9%	-5.6%
CCCCn1c(-c2ccco2)n[nH]c1=S	-9.6	-2.0%	3.6	-17.1%	-28.4%	?
COc1cccc(NC(=O)CN(C)C(=O)CNC(=O)c2ccc(Oc3ccccc3)cc2)c1	/	0.7%	/	/	/	-1.5%
Cc1ccc(Cn2cc(CN3CC(N4CCN(CCN(C)C)CC4)CS3(=O)=O)nn2)cc1 (centres undefined)	/	/	/	/	/	-3.7%
